# Laboratory results from PubChem BioAssay (NCI).
# Several values for one entry are separate records, joined by “and”; a condition that tells them apart may be missing. Identical values can stand only once. This is part of a sample that, as a whole, favours compounds with a hit. Of some 79,000 tested, about 15% had one in any assay. The source holds several records for some structures; these can differ, active in one and inactive in another. Activity calls are given as the source filed them. No stated cut-off is given here; in the data, active means growth inhibition above about 70%; inactive means the rest.
# Experiments:
# [1] = NCI Yeast Anticancer Drug Screen. Data for the rad50 strain (AID 155);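 further: 0% = growth of vehicle-only cultures of the same strain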; settings: S. cerevisiae rad50 strain growth inhibition, stronger effect = higher value
# In short: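 Relative growth inhibition (compound vs vehicle) was measured in yeast with a defined repair-gene alteration.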
# [2] = NCI Yeast Anticancer Drug Screen. Data for the mec2-1 strain (AID 157); settings: S. cerevisiae mec2-1 strain, stronger effect = higher value
# In short: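 Strain: mec2-1 (DNA repair/cell cycle alteration). Compound exposure, then growth measured; inhibition expressed relative to vehicle.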
# [3] = NCI Yeast Anticancer Drug Screen. Data for the sgs1 mgt1 strain (AID 161);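 further: 0% = growth of cultures given vehicle only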; settings: S. cerevisiae sgs1 mgt1 strain, stronger effect = higher value
# In short: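 Genetically altered yeast, compound exposure, growth inhibition relative to vehicle.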
# [4] = NCI Yeast Anticancer Drug Screen. Data for the cln2 rad14 strain (AID 165);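 further: 0% = growth equal to vehicle treated cultures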; settings: S. cerevisiae cln2 rad14 strain, stronger effect = higher value
# In short: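 Compounds are applied to the cln2 rad14 yeast strain, and growth is then compared with that of vehicle-treated cultures to give inhibition.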
# [5] = NCI Yeast Anticancer Drug Screen. Data for the bub3 strain (AID 167); settings: S. cerevisiae bub3 mutant strain, stronger effect = higher value
# In short: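 Screening used yeast with an engineered genetic alteration affecting cell cycle control. Compound-exposed cultures were compared with vehicle cultures, and reduced growth was taken as inhibition.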
# [6] = NCI Yeast Anticancer Drug Screen. Data for the mlh1 rad18 strain (AID 175); settings: S. cerevisiae mlh1 rad18 strain growth inhibition, stronger effect = higher value
# In short: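 Read-out is yeast growth inhibition, calculated against vehicle-only controls. The compound was applied to a strain engineered with DNA damage repair alterations.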
# [7] = at 5.0 µM (retest, dose inferred, filed as 0.5)
# [8] = at 50.0 µM (retest, dose inferred, filed as 5.0)
SMILES,"growth inhibition [1, 7]","growth inhibition [1, 8]",growth inhibition ([1]; at 50.0 µM),"growth inhibition [2, 7]","growth inhibition [2, 8]",growth inhibition ([2]; at 50.0 µM),"growth inhibition [3, 7]","growth inhibition [3, 8]",growth inhibition ([3]; at 50.0 µM),"growth inhibition [4, 7]","growth inhibition [4, 8]",growth inhibition ([4]; at 50.0 µM),"growth inhibition [5, 7]","growth inhibition [5, 8]",growth inhibition ([5]; at 50.0 µM),"growth inhibition [6, 7]","growth inhibition [6, 8]",growth inhibition ([6]; at 50.0 µM)
O=C1c2cccc(O)c2C(=O)c2cccc(O)c21,6% (inactive),17% (inactive),20.7% (inactive) and 33.4% (inactive),9% (inactive),17% (inactive),12.1% (inactive) and 22.7% (inactive),0% (inactive),7% (inactive),18.1% (inactive) and 82.8% (active),4% (inactive),24% (inactive),12.4% (inactive) and -23.5% (inactive),4% (inactive),1% (inactive),6% (inactive) and 30.1% (inactive),7% (inactive),39% (inactive),6.5% (inactive) and 76.8% (active)
CCCCCCCCCCCC(=O)CN1CCOCC1,34% (inactive),99% (active),98.9% (active),25% (inactive),100% (active),99.8% (active),47% (inactive),99% (active),61.9% (inactive),39% (inactive),99% (active),97.8% (active),87% (active),99% (active),99.7% (active),31% (inactive),99% (active),99.2% (active)
CCCCCCCCCC(=O)c1ccc(O)c(O)c1O,99% (active),98% (active),90.3% (active),99% (active),98% (active),91.8% (active),44% (inactive),94% (active),93.1% (active),63% (inactive),96% (active),91.1% (active),77% (active),79% (active),90.5% (active),100% (active),99% (active),89.7% (active)
CSC1SCC2C(=O)N(C)C(C(C)C)C(=O)OCC(NC(=O)c3cnc4ccccc4n3)C(=O)NC(C)C(=O)N(C)C1C(=O)N(C)C(C(C)C)C(=O)OCC(NC(=O)c1cnc3ccccc3n1)C(=O)NC(C)C(=O)N2C (stereo unspecified),8% (inactive) and 97% (active),98% (active) and 97% (active),98.8% (active) and 91.2% (active),4% (inactive) and 99% (active),98% (active),99.5% (active) and 91.7% (active),2% (inactive) and 98% (active),98% (active),98.8% (active) and 93% (active),8% (inactive) and 94% (active),98% (active) and 96% (active),98.2% (active) and 90.2% (active),7% (inactive) and 96% (active),98% (active) and 97% (active),98.7% (active) and 90.3% (active),6% (inactive) and 98% (active),98% (active) and 97% (active),99% (active) and 90.2% (active)
CCN(CC)Cc1cc2c(cc1O)CC[C@@H]1[C@@H]2CC[C@]2(C)C(=O)CC[C@@H]12,39% (inactive),80% (active),83.6% (active) and 25.6% (inactive),-5% (inactive),60% (inactive),55.8% (inactive) and 15.2% (inactive),16% (inactive),47% (inactive),78.5% (active) and 22.2% (inactive),-2% (inactive),11% (inactive),72.5% (active) and -21.2% (inactive),15% (inactive),67% (inactive),54% (inactive) and 56% (inactive),38% (inactive),81% (active),71.3% (active) and 20.9% (inactive)
C[C@H](CCC(=O)O)[C@H]1CC[C@H]2[C@@H]3[C@H](O)C[C@@H]4C[C@H](O)CC[C@]4(C)[C@H]3CC[C@]12C,24% (inactive),94% (active),90% (active),-14% (inactive),96% (active),91.3% (active),9% (inactive),96% (active),92.3% (active),19% (inactive),96% (active),90.2% (active),-3% (inactive),98% (active),90.5% (active),6% (inactive),97% (active),90.2% (active)
O=C(CC1=Nc2nnc(CCCCCCCc3nnc4n3C(=O)C(CC(=O)c3ccc5ccccc5c3)=N4)n2C1=O)c1ccc2ccccc2c1,1% (inactive),85% (active),17.9% (inactive),1% (inactive),92% (active),9.85% (inactive),-2% (inactive),93% (active),18.4% (inactive),6% (inactive),85% (active),82.1% (active),6% (inactive),88% (active),1.75% (inactive),3% (inactive),37% (inactive),26.9% (inactive)
